Out of some 2,300 compounds screened, about 1,400 (61%) were called active. Not shown: some 7% with an inconclusive outcome. How the calls were made is not given here. The set was probably picked from earlier hits. Not all results are given here. Entries with a potency or affinity are not part of this list.
These molecules were tested against FAD-linked sulfhydryl oxidase ALR (Homo sapiens) (UniProt P55789) (assay: ALR-catalysed DTT oxidation blockers – biochemical, H2O2 detection, luminescence, cherry-pick, dose response (AID 493248)). Conditions: purified ALR, H2O2 HRP-luminol luminescence; at 10 µM (top of the series).
FAD-linked sulfhydryl oxidase ALR (Homo sapiens), sequence (P55789 whole entry, looked up): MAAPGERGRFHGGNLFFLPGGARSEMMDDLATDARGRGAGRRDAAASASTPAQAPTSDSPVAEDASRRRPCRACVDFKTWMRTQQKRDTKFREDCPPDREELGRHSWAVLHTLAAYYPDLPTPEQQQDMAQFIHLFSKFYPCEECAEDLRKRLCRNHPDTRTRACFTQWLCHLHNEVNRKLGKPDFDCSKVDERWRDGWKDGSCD

**Q.** Which activity change, negative = inhibition does the source give for `CCCN(Cc1ccc(N(CC)CC)cc1)CC1CC1` here?
**A.** -0.019%

**Q.** Which activity change, negative = inhibition does the source give for `CN(CC(=O)NC1CCCCC1)S(=O)(=O)c1cccc2cccnc12` here?
**A.** 5.38%

**Q.** How did the activity change, negative = inhibition turn out when `O=C(Cc1ccccc1)Nc1ccc(C(=O)Nc2ccccc2C(=O)O)cc1` was run?
**A.** 5.48%

**Q.** Which activity change, negative = inhibition does the source give for `O=C(O)c1cccc(NC(=O)c2cccc(S(=O)(=O)Nc3cccc([N+](=O)[O-])c3)c2)c1` here?
**A.** -2.25%

**Q.** How did the activity change, negative = inhibition turn out when `O=S(=O)(NCCCN1CCN(c2ccccc2F)CC1)c1cccc2cccnc12` was run?
**A.** 20.3%

**Q.** `CNCc1ccccc1Sc1ccc(O)c(O)c1` was tested. Which activity change, negative = inhibition did it give?
**A.** -78.5%

**Q.** For `CC(=O)c1c(C)oc(C)c1CSCc1ccc(C(=O)O)o1`, which activity change, negative = inhibition is on record?
**A.** 16.7%

**Q.** For `CC(C)NC(=O)c1ccc(CSCc2ccccc2Cl)o1`, which activity change, negative = inhibition is on record?
**A.** -4.45%

**Q.** With `Cc1cc(-c2ccccc2)nc2cc(C(=O)NCc3ccco3)nn12` as the molecule, how does the activity change, negative = inhibition read?
**A.** -17.4%

**Q.** Which activity change, negative = inhibition does the source give for `CCCc1nn2c(N)c(/C=C3\C=Nc4ccccc43)c(=O)nc2s1` here?
**A.** -38%

**Q.** How did the activity change, negative = inhibition turn out when `CS(=O)(=O)c1nsc2nc(=O)c(/C=C3\C=Nc4ccccc43)c(N)n12` was run?
**A.** -69.9%

**Q.** `CCC(=O)Nc1ccc(C(=O)NCCCn2ccnc2)cc1` was tested. Which activity change, negative = inhibition did it give?
**A.** 87.5%

**Q.** With `CCCC(=O)NC(c1ccc(N(C)C)cc1)c1ccc2cccnc2c1O` (stereo not given) as the molecule, how does the activity change, negative = inhibition read?
**A.** 268%

**Q.** `CC1=Nc2cccc3cccc(c23)N1C` was tested. Which activity change, negative = inhibition did it give?
**A.** -10.4%

**Q.** Which activity change, negative = inhibition does the source give for `Cc1nc(-c2cccc(N)c2)cs1` here?
**A.** -3.17%

**Q.** `O=S(=O)(c1ccc(Cl)nc1)N1CCC(Cc2ccccc2)CC1` was tested. Which activity change, negative = inhibition did it give?
**A.** -5.04%

**Q.** `Cc1nc([N+](=O)[O-])c(Br)n1CC(=O)c1ccc(Cl)cc1` was tested. Which activity change, negative = inhibition did it give?
**A.** -18.7%

**Q.** For `CO/N=C/NC(=O)c1ccc([N+](=O)[O-])c(CS(=O)(=O)c2ccc(Cl)cc2)c1`, which activity change, negative = inhibition is on record?
**A.** 7.26%

**Q.** For `Cc1nn(C(C)C(=O)N/N=C/c2ccc(N(C)C)cc2)c(C)c1[N+](=O)[O-]` (stereo not given), which activity change, negative = inhibition is on record?
**A.** -45.7%

**Q.** `COc1cccc(Oc2cn[nH]c2-c2ccc(O)cc2O)c1` was tested. Which activity change, negative = inhibition did it give?
**A.** -53.3%

**Q.** With `COc1ccccc1-c1c(-c2ccc(O)cc2O)n[nH]c1C(F)(F)F` as the molecule, how does the activity change, negative = inhibition read?
**A.** 267%

**Q.** `Cc1cc(/C=C2\C(=N)N3N=CSC3=NC2=O)c(C)n1Cc1ccccc1` was tested. Which activity change, negative = inhibition did it give?
**A.** -36.4%

**Q.** Which activity change, negative = inhibition does the source give for `Cn1nnnc1SCc1csc(Nc2ccccc2)n1` here?
**A.** -51.7%

**Q.** How did the activity change, negative = inhibition turn out when `CCN1C(=O)/C(=C/N(C)C)c2ccccc21` was run?
**A.** 14.1%

**Q.** Which activity change, negative = inhibition does the source give for `Cc1ccc(-c2nc(-c3ccc(Cl)cc3)sc2CC(=O)O)c(C)c1` here?
**A.** -95.8%

**Q.** For `Cc1ccc(-c2sc(-c3cccnc3)nc2CC(=O)O)cc1`, which activity change, negative = inhibition is on record?
**A.** -3.54%

**Q.** How did the activity change, negative = inhibition turn out when `CCCCC(=O)Nc1ccnc(-c2cccnc2)n1` was run?
**A.** 34%

**Q.** Which activity change, negative = inhibition does the source give for `CN(C)c1cccc2c(/C=N/O)ccc(N(C)C)c12` here?
**A.** 3.9%

**Q.** How did the activity change, negative = inhibition turn out when `O=C(Cc1cccs1)N/N=C\c1ccc(O)cc1` was run?
**A.** -96.8%

**Q.** How did the activity change, negative = inhibition turn out when `Cc1ccc(C(=O)Nc2cccc([N+](=O)[O-])c2)cc1S(=O)(=O)Nc1ccc(C(=O)O)cc1` was run?
**A.** -15%

**Q.** Which activity change, negative = inhibition does the source give for `COc1cccc2sc(Nc3nnc(-c4ccccc4Cl)o3)nc12` here?
**A.** -55.9%

**Q.** `Cc1noc(C(=O)N2CCN(c3ccccc3)CC2)c1Cl` was tested. Which activity change, negative = inhibition did it give?
**A.** -27.4%

**Q.** `Cc1onc(C(=O)N2CCN(c3ccccc3)CC2)c1[N+](=O)[O-]` was tested. Which activity change, negative = inhibition did it give?
**A.** -51.4%

**Q.** `c1ccc2c(c1)CC(N1CCCCC1)c1ccccc1N2` (stereo not given) was tested. Which activity change, negative = inhibition did it give?
**A.** -14.9%

**Q.** How did the activity change, negative = inhibition turn out when `C=CCNC(=O)c1ccccc1S(=O)c1ccccc1C#N` (stereo not given) was run?
**A.** -6.74%

**Q.** How did the activity change, negative = inhibition turn out when `Nc1nc(CN2CCN(C(=O)c3ccco3)CC2)nc(Nc2cccc(Cl)c2)n1` was run?
**A.** -24.8%

**Q.** How did the activity change, negative = inhibition turn out when `CN1CCN(S(=O)(=O)c2ccc(N)cc2)CC1` was run?
**A.** -29.3%

**Q.** With `Brc1ccc(-c2ncc3ccccn23)cc1` as the molecule, how does the activity change, negative = inhibition read?
**A.** -33.1%

**Q.** `Cc1nn(C)c(Sc2ccccc2N)c1[N+](=O)[O-]` was tested. Which activity change, negative = inhibition did it give?
**A.** -39.9%

**Q.** For `O=[N+]([O-])c1ccc2c(c1)CNc1ccccc1O2`, which activity change, negative = inhibition is on record?
**A.** -57.2%

**Q.** With `O=C(O)c1ccccc1CSC1=NCCS1` as the molecule, how does the activity change, negative = inhibition read?
**A.** -98.5%

**Q.** How did the activity change, negative = inhibition turn out when `CC(=O)Nc1ccc(SC[C@H](CC(C)C)N2CCN(CC(C)C)CCC2=O)cc1` was run?
**A.** 0.961%

**Q.** How did the activity change, negative = inhibition turn out when `O=C(O)c1ccc(-n2c(/C=C/c3cccc([N+](=O)[O-])c3)nc3ccccc3c2=O)cc1` was run?
**A.** -30.3%

**Q.** `CC1CCN(CCCNC(=O)c2ccc(CSCc3cccc(Cl)c3)o2)CC1` was tested. Which activity change, negative = inhibition did it give?
**A.** 26.9%

**Q.** For `O=C(c1ccc(CS(=O)Cc2ccccc2Cl)o1)N1CCN(c2cccc(Cl)c2)CC1` (stereo not given), which activity change, negative = inhibition is on record?
**A.** 45.7%

**Q.** Which activity change, negative = inhibition does the source give for `O=C(c1ccc(CS(=O)(=O)c2ccc(Br)cc2)o1)N1CCCC1` here?
**A.** 43.5%

**Q.** Which activity change, negative = inhibition does the source give for `COc1cccc(N2CCN(C(=O)c3cc(C)oc3C)CC2)c1` here?
**A.** -48.7%

**Q.** How did the activity change, negative = inhibition turn out when `COc1ccc(-c2coc3cc(O)ccc3c2=O)cc1O` was run?
**A.** -45.2%

**Q.** `COC(=O)c1c(-c2ccc(C)cc2)csc1N` was tested. Which activity change, negative = inhibition did it give?
**A.** -4.41%

**Q.** With `Cc1oc(-c2ccccc2)cc1C(=O)Nc1cccc(C(=O)O)c1` as the molecule, how does the activity change, negative = inhibition read?
**A.** -45.5%

**Q.** For `COc1ccccc1C(=O)Nc1nc2nc(-c3ccccc3)cc(=O)n2[nH]1`, which activity change, negative = inhibition is on record?
**A.** -46.5%

**Q.** How did the activity change, negative = inhibition turn out when `Cc1cccc(C(=O)Nc2ccc(O)cc2)c1` was run?
**A.** -86.3%

**Q.** `Cc1cc(C)nc(NS(=O)(=O)c2ccc(NC(=O)Cc3ccccc3F)cc2)n1` was tested. Which activity change, negative = inhibition did it give?
**A.** -98.5%

**Q.** For `c1ccc(CCCN2CCN(c3ccccc3)CC2)cc1`, which activity change, negative = inhibition is on record?
**A.** -9.66%

**Q.** How did the activity change, negative = inhibition turn out when `O=C(CCCC1=NS(=O)(=O)c2ccccc2N1)N1CCN(c2ccc(Cl)cc2)CC1` was run?
**A.** -50.1%

**Q.** How did the activity change, negative = inhibition turn out when `COC(=O)c1ccc(NC(=O)CN2CCN(c3ccccc3)CC2)cc1` was run?
**A.** -30.3%

**Q.** How did the activity change, negative = inhibition turn out when `Cc1nc2nc(C)c(CCC(=O)N3CCN(c4ccccc4)CC3)c(C)n2n1` was run?
**A.** -54.1%

**Q.** `Cc1nn(-c2ccccc2)c2nc(-c3ccco3)cc(C(=O)O)c12` was tested. Which activity change, negative = inhibition did it give?
**A.** -53.4%

**Q.** With `COC(=O)c1ccc(CSc2nc3ccc(Cl)cc3[nH]2)o1` as the molecule, how does the activity change, negative = inhibition read?
**A.** -47.5%

**Q.** How did the activity change, negative = inhibition turn out when `COC(=O)c1ccc(CSc2ncnc3c2nnn3-c2ccc(F)cc2)o1` was run?
**A.** -6.9%

Source: PubChem BioAssay AID493248 (Broad Institute, 2011)
